# Source: PubChem (National Center for Advancing Translational Sciences (NCATS))
# FEN1 inh – blocks human flap endonuclease 1. 390,000 tested, 0.35% active. Recombinant FEN1 flap cleavage, fluorescence, 15 min. P39748. AID 588795. Potency, µM (doses to about 114 µM), for inactives: top-dose activity change, negative = inhibition, most hits filed as inhibitors; note: % is set by controls: 0 for no effect and ±100 for the full control effect; nearly all actives have a fitted effect of over 65% in size
# Target sequence (P39748 whole entry, looked up): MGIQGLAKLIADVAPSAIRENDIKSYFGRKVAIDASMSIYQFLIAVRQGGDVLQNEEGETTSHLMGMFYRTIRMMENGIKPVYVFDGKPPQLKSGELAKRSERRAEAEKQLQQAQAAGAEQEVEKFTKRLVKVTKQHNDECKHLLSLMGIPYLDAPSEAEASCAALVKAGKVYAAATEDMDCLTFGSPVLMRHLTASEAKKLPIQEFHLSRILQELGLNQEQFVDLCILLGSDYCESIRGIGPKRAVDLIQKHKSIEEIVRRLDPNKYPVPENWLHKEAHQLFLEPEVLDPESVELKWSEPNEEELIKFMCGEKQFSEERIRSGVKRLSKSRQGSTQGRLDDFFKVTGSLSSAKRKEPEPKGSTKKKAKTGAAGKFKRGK
#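 Quantitative HTS format: each compound was titrated, incubated with 10 nM nuclease for 15 min at room temperature, then challenged with flap substrate at 50 nM final. Signal change over 15 min gave concentration–effect curves.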
# POLI inh – inhibitors of human DNA polymerase iota | Potency, µM (titrated, usually from 115 µM), for the others: at the highest dose activity, negative = inhibition, usual class: inhibitors | Pol iota fluorescent replication assay, 10 min | AID 588590 | 390,000 tested, 1% active
#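 Fluorescent replication assay read twice, at 0 min and 10 min after adding 50 nM (final) substrate. Enzyme (10 nM) and compounds were first incubated 15 min at room temperature; enzyme-free buffer wells were negative controls.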
# Pol eta inh – DNA polymerase eta (human) inhibition; recombinant Pol eta, fluorescent DNA replication assay; Potency, µM (series often up to 114 µM), for inactives: at the highest dose activity change, negative = inhibition, hits mostly inhibitors; 390,000 tested, 1.2% active; AID 588591; note: % is set by controls: 0 for no effect and ±100 for the full control effect
#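 Pol eta (10 nM) was preincubated with compounds for 15 min at room temperature, after which fluorescent replication substrate (50 nM final) was added to start the reaction. Fluorescence was read kinetically at 0 and 10 min.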
# POLK inh – inhibitors of human DNA polymerase kappa. Q9UBT6. purified Pol kappa, fluorescent DNA synthesis assay, 10 min. Potency, µM (series often up to 107 µM), for the others: at the highest dose activity, negative = inhibition, most hits filed as inhibitors. 400,000 tested, 0.53% active. AID 588579; note: % is set by controls: 0 for no effect and ±100 for the full control effect
#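 10 nM Pol kappa preincubated 15 min at room temperature with compounds, then reaction started with substrate at 50 nM final. Fluorescence read kinetically at 0 and 10 min; buffer-only wells served as negative control.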
# WRN helicase inh – WRN helicase (human) inhibition. WRN helicase unwinding, fluorescent forked duplex, kinetic. Potency, µM (top dose mostly 114 µM), inactives show at the highest dose activity change, negative = inhibition, actives largely listed as inhibitors. 360,000 tested, 0.46% active; note: % is set by controls: 0 for no effect and ±100 for the full control effect; nearly all actives have a fitted effect of over 55% in size
#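 Kinetic fluorescence helicase assay: unwinding of a quenched forked DNA duplex (100 nM final) with 2 mM ATP final raises red fluorescence (525/598 nm). Compounds sat 15 min at room temperature with 20 nM WRN beforehand.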
# Pol beta inh – inhibitors of human DNA polymerase beta | P06746 | 340,000 tested, 1.3% active | Pol beta primer extension/strand displacement, fluorescence kinetic | Potency, µM (titrated, usually from 114 µM), without a hit: top-dose activity change, negative = inhibition, usual class: inhibitors; note: % is set by controls: 0 for no effect and ±100 for the full control effect
#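 Pol beta (10 nM) was preincubated with compound for 15 min at room temperature. The reaction was then started with 50 nM substrate and read immediately and after a further 10 min at room temperature.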
# Starred values were filed as active, the others as inactive; ? = inconclusive; · = no result given; [ ] = dose if it differs, or a comment. Shown are actives, neighbours in structure and some others; about 2.4% of the full set was active somewhere. Calls come from the whole dose curve; as a rule, active = well fitted curve in the direction sought with a large enough effect; inconclusive = small, poorly fitted or top-dose-only effect, or another doubt; inactive = no such curve, though single readings can be large; an effect the other way counts as inactive or inconclusive. Potency is the fitted concentration of half-maximal effect.
SMILES,FEN1 inh,POLI inh,Pol eta inh,POLK inh,WRN helicase inh,Pol beta inh
O=C(Nc1ccncc1)c1cc2ccccc2cc1O,3.2%,7.94µM*,-11.6%,-1.0%,-19.2%,·
O=C(/C=C1\NC2(CCCC2)Cc2ccccc21)C(=O)N/N=C/c1ccc(O)c(O)c1,-31.1%,?,11.2µM*,-38.8%,?,2µM*
COc1ccc(-c2nc(CSc3nncn4c3cc3occc34)c(C)o2)cc1,7.5%,?,-14.3%,?,·,3.55µM*
O=S(=O)(O)c1ccc(N=Nc2ccccc2)cc1,12.8%,3.5%,-9.7%,-5.6%,-10.4%,?
CCOC(=O)c1c(NC(=O)CSc2nnnn2-c2ccccc2)sc2c1CCC(C)C2 (stereo unspecified),-16.6%,21.7%,-21.9%,-2.9%,-7.4%,19.3%
COc1ccc(C2C(=O)N(C3CCC(C)CC3)CC(=O)N2Cc2ccc(C)cc2)cc1OC (stereo unspecified),-17.5%,-9.8%,-18.8%,-13.6%[60.1 µM],·,27.2%
CSc1ccc(CCNC(=O)c2ccc3c(Cl)c4c(nc3c2)CCCC4)cc1,-10.7%,8.1%,-9.0%,1.3%,·,4.7%
Cc1ccccc1OCC(=O)Nc1ccc2nc(SCC(=O)N(C)c3ccccc3)sc2c1,-13.0%,23.0%,-11.5%,8.0%,·,32.9%
CCCCc1ccc(NC(=O)Cn2cnc3c(oc4ccccc43)c2=O)cc1,10.8%,26.2%,-19.2%,-1.4%,·,-1.9%
O=C1CC(c2ccccc2)c2c(n3ncnc3[nH]c2=O)N1 (stereo unspecified),-0.3%,-6.2%,-19.8%,-6.9%[60.1 µM],·,-2.0%
O=c1cc(-c2ccc(O)c(O)c2)oc2cc(O)c([C@@H]3O[C@H](CO)[C@@H](O)[C@H](O)[C@H]3O)c(O)c12,?,28.2µM*,?,20µM*,-18.0%,·
O=C(NCc1ccco1)C1CC2CCC1C2 (stereo unspecified),-1.5%,89.1µM*,-17.8%,-9.6%,-8.8%[57.1 µM],-0.8%
Cc1ccc(OCC(=O)Nc2ccc(OCc3cc(=O)n4ccsc4n3)cc2)cc1C,-1.3%,40.4%,-13.4%,-4.7%,·,0.2%
Cc1cc(C(F)(F)F)n(-c2nc(C(=O)N/N=C/c3ccc(F)cc3)cs2)n1,-3.1%,89.1µM*,-11.0%,-12.7%,-8.5%,1.5%
N#C/C(=C\c1c(Oc2ccc(Br)cc2)nc2ccccn2c1=O)c1nc2ccccc2s1,?,12.6µM*,6.0%,79.4µM*,·,-4.4%
O=C(c1ccc(-n2cccc2)cc1)N1CCOCC1,4.6%,11.8%,-11.5%,-0.4%,1.2%,11.7%
CCCCCCCCN1[C@@H](CC(=O)OC)c2ccc(/C=C/C(=O)OC)cc2S1(=O)=O,-13.1%,?,·,-39.0%,·,·
C[N+](C)(C)CC(=O)N/N=C/c1c2ccccc2cc2ccccc12,50.1µM*,-20.4%,-12.6%,-19.1%,11.4%[11.6 µM],44.7µM*
Cc1ccc(NC(=O)c2cnc3sc(N4CCOCC4)nn3c2=O)cc1N(C)C,2.3%,10.3%,-5.5%,11.2%,·,41.0%
COCCn1c(SCC(=O)NCc2ccco2)nc2cccnc21,-1.1%,?,?,-20.6%,-16.0%,44.7µM*
O=C(O)C1C2C=CC(O2)C1C(=O)NCCC1=CCCCC1 (stereo unspecified),4.6%,?,50.1µM*,-21.5%,-19.1%,?
CCCN(C(=O)c1cccs1)c1c(N)n(Cc2ccccc2)c(=O)[nH]c1=O,16.0%,12.2%,2.1%,4.9%,-6.0%,·
Cc1c(/C=C2\SC(=Nc3cccc(C(=O)O)c3)NC2=O)c2ccccc2n1C,?,?,79.4µM*,-37.2%,-18.4%[11.6 µM],?
O=C(NC(=S)Nc1c(Cl)ccc2nsnc12)c1ccco1,-13.3%,25.1µM*,-4.5%,-24.4%,-17.5%,10.1%
Cc1c(NC(=O)/C(C#N)=C/c2ccc(-c3ccc(Cl)c(Cl)c3)o2)c(=O)n(-c2ccccc2)n1C,-2.5%,102.0%,-14.3%,-2.4%,-3.5%,-23.5%
SMILES,FEN1 inh,POLI inh,Pol eta inh,POLK inh,WRN helicase inh,Pol beta inh
O=C(COC(=O)c1ccc(S(=O)(=O)N2CCCCC2)cc1)NCc1ccco1,-2.3%,?,?,?,2.8%[11.6 µM],39.8µM*
C/C(=N/NS(=O)(=O)c1ccccc1)c1c[nH]c2ccccc12,15.8%,89.1µM*,-0.3%,-33.4%,2.0%[11.6 µM],17.6%
O=C(O)C1CSC(c2ccncc2)N1 (stereo unspecified),-3.9%,14.6%,2.7%,-12.8%,-32.0%,-18.5%
CCOC(=O)CNC(=O)CSc1cn(CC(=O)N2CCCCCC2)c2ccccc12,0.4%,18.3%,-4.2%,-23.6%,·,-4.9%
O=C(N/N=C/c1ccccc1)c1ccc(NC(=O)c2ccc(F)cc2)cc1,5.6%,131.2%,-14.2%,0.2%,-0.4%,-1.6%
Cc1ccc(C)c(S(=O)(=O)Nc2cc(SCC(=O)O)c(O)c3ccccc23)c1,56.2µM*,8.91µM*,22.4µM*,-22.5%,17.8µM*,79.4µM*
Cc1ccc(CC2S/C(=C(/C#N)C(=O)NCc3ccco3)N(c3ccccc3)C2=O)cc1 (stereo unspecified),10.7%,10.6%,-7.2%,-7.0%,-10.7%,12.8%
Cc1cc(-c2ccc(Br)s2)nc(-n2cccc2)n1,2.0%,?,-13.9%,?,-8.8%,?
O=C(NCc1ccc(Cl)cc1)c1ccc2c(Cl)c3c(nc2c1)CCCC3,-7.8%,30.1%,-19.9%,-5.3%,·,7.1%
COc1ccc(CN2CC[C@H]3C=CC[C@@H](C(=O)N4CCN(c5ccccc5)CC4)[C@H]3C2=O)cc1OC,-14.1%,11.1%,·,13.7%,·,·
Cc1cc([N+](=O)[O-])c(C)cc1-c1ccc(/C=N/n2cnnc2)o1,3.0%,26.4%,?,9.4%,5.1%,23.0%
Cc1ccc(CN2C(=O)c3ccccc3Sc3ccc(C(=O)OCc4ccco4)cc32)cc1,0.5%,?,-16.0%,-13.1%[60.1 µM],·,-5.4%
Fc1cccc2sc(Nc3nnc(-c4ccco4)o3)nc12,-25.4%,?,?,-27.9%,?,17.8µM*
